Results filed as inconclusive are left out. Unmarked numbers belong to inactive results. Activity calls are given as the source filed them. Calls come from the whole dose curve; as a rule, active = well fitted inhibition curve with a large enough effect; inconclusive = small, poorly fitted or top-dose-only effect; inactive = flat fitted curve, though single readings scatter.

Here are results for 18 molecules from PubChem BioAssay (NCATS).

Assay in all cases: Cytotoxic Profiling of Annotated Libraries Using Quantitative High-Throughput Screening (AID 1296008); note: nearly all actives have a fitted effect of over 60% in size
What all share (settings): Five cell lines viability, CellTiter-Glo ATP luminescence, 48-72 h; max response: stronger effect = lower value

In one assay the test system is CRL-7250. In a few lines:
(§1)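 Compounds were pin-transferred onto cells and incubated 48 or 72 hr at 37 degree Celsius, 95% humidity. CellTiter-Glo was added, plates sat 10 min at room temperature, then ATP-coupled luminescence was imaged as the viability read-out.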

Another assay relates to HEK293. In a few lines: as §1
For the next assay, the system named is HaCat. An outline of the steps: as §1
The next assay concerns KB-3-1. An outline of the steps: as §1
The test system of the next assay is NIH3T3. An outline of the steps:
as §1
% is set by controls: 0 for no effect and ±100 for the full control effect; potency is the fitted concentration of half-maximal effect.

Turning to `CC(c1ncncc1F)C(O)(Cn1cncn1)c1ccc(F)cc1F` (stereo not given), the result with CRL-7250 was inactive. In addition, the max response with HEK293 is -0.4%; with HaCat, -2.25%; in the assay on KB-3-1, 0.345%; in the assay with NIH3T3, -5.84%.

With `O=C(CCc1nnc2n(Cc3ccc(Cl)cc3)c(=O)c3ccccc3n12)NCCC1=CCCCC1`, the max response in the assay on CRL-7250 is -19.2%; in the assay with HEK293 it was -12.9%; in the assay on HaCat, 3.41%; in the assay on KB-3-1, -11.9%; in the assay on NIH3T3, 1.28%.

As for `COc1cc(C)c(C(=O)O[C@H]2[C@@H](OC(C)=O)[C@H](n3ccc(=O)[nH]c3=O)O[C@@H]2CO)c(OC)c1`, the max response in the assay on CRL-7250 is -2.01%; with HEK293, -0.552%; with HaCat, -9.32%; in the assay with KB-3-1, 0.943%; in the assay on NIH3T3, -14.4%.

For the molecule `CC(C)(O)C1CCC(C)(C2CCC3(C)C4CCC5C(C)(C(=O)OC6OC(CO)C(O)C(O)C6O)C(O)CC(O)C56CC46CCC23C)O1` (stereo not given), the molecule was called inactive in the assay with CRL-7250 and in the assay with HaCat. Moreover, the figures for the max response in the assay on HEK293, in the assay on KB-3-1 and in the assay with NIH3T3 were 0.689%, -9.11% and -1.85%, respectively.

Turning to `CC1CC(O)/C=C/C(O)C(O)CC(=O)Cc2c(Cl)c(O)cc(O)c2C(=O)O1` (stereo not given), the max response is 2.61% in the assay with CRL-7250, 0.716% in the assay with HEK293, -4.28% in the assay with HaCat and -18.1% with NIH3T3. In the assay on KB-3-1, the molecule was called inactive.

With `CC(C)c1cc(C(=O)N2CC[C@@H](NC(=O)C3CC3)C2)n[nH]1`, the max response with CRL-7250 was -17.8%; with HEK293, -9.12%; in the assay on HaCat, 0.869%; in the assay with KB-3-1 it was 2.09%; in the assay on NIH3T3 it was -14.5%.

On to `CC1CC(C(O)C(C)(C)O)OC2CC3(C)C4(C)CCC5C(C)(C)C(=O)CCC5(C)C4CCC3(O)C12O` (stereo not given), for which the max response with CRL-7250 is 3.36%; in the assay with HEK293 it was -2.59%; in the assay with HaCat, 3.58%; in the assay on NIH3T3 it was 2.04%. Moreover, the outcome in the assay on KB-3-1 was inactive.

`CC(C)C(NC(=O)c1ccc2ccccc2n1)C(=O)NC(CC(=O)O)C(=O)COc1c(F)cccc1F` (stereo not given): the max response was -6.89% with CRL-7250; -1.52% in the assay on HEK293; -3.62% with HaCat; 2.53% in the assay with KB-3-1; -0.522% in the assay on NIH3T3.

With `C[C@]12C=C[C@@]3(CCC4[C@](C)(CO)CCC[C@@]4(C)C3CC1)C2` (stereo not given in full), the max response is -1.08% in the assay with CRL-7250; -17.4% with HEK293; -20.7% in the assay with HaCat; 4.11% with KB-3-1; -6.89% in the assay on NIH3T3.

As for `C=C1C(=O)OC2C1C(O)CC1(C)C(O)CCC(C=O)C21` (stereo not given), the molecule was called inactive in the assay on CRL-7250 and with KB-3-1. The max response with HEK293 was -0.284%; in the assay on HaCat it was -11.8%; in the assay with NIH3T3, -0.523%.

Consider `COC(=O)c1ccc(OC(CO)C(O)c2ccc(O)c(OC)c2)c(OC)c1` (stereo not given), for which the max response was 0.832% in the assay with CRL-7250; 1.51% in the assay with HEK293; 1.74% in the assay on HaCat; -5.47% in the assay on KB-3-1; -1.03% in the assay on NIH3T3.

As to `O=C1N=C(N2CCOCC2)CN1c1ccc(Cl)cc1`, the max response is -3.02% with CRL-7250; -16.9% with HEK293; -30.2% in the assay with HaCat; 2.82% in the assay with KB-3-1; -0.0852% in the assay on NIH3T3.

As to `CC1=CC(=O)CC(C)(CO)C1(O)/C=C/C(C)O[C@@H]1O[C@H](CO)[C@@H](O)[C@H](O)[C@H]1O` (stereo not given in full), the max response was -0.153% with CRL-7250; -1.52% in the assay on HEK293; 2.49% in the assay with HaCat; -2.84% in the assay with KB-3-1; -3.42% with NIH3T3.

Regarding `O=[N+]([O-])c1cn2c(n1)OCC(OCc1ccc(OC(F)(F)F)cc1)C2` (stereo not given), the max response with CRL-7250 was -10.3%; in the assay with HEK293, -14.5%; with HaCat, -6.12%; in the assay with KB-3-1, -10.4%; with NIH3T3, 0.653%.

As for `COc1ccc(/C=C/C(=O)O[C@@H]2[C@@H](O)[C@H](C)O[C@@H](O[C@H]3[C@@H]4C=CO[C@@H](O[C@H]5O[C@@H](CO)[C@H](O)[C@@H](O)[C@@H]5O)[C@@H]4[C@@]4(CO)O[C@@H]34)[C@@H]2OC(C)=O)cc1`, the max response with CRL-7250 was -2.4%; in the assay on HEK293, 0.0012%; with HaCat it was 3.75%; in the assay with KB-3-1 it was 9.04%; in the assay with NIH3T3, 1.61%.

Turning to `Cn1nc(C(C)(C)C)cc1C(=O)NC(Cc1cccc(Cl)c1)C(=O)NCC#N` (stereo not given), the molecule was called inactive in the assay on CRL-7250. Also, the max response is -17.2% with HEK293, -59.1% in the assay on HaCat, 1.87% with KB-3-1 and 0.163% in the assay on NIH3T3.

`CC(=O)O[C@@H]1C[C@@H](OC(C)=O)C(C)(C)/C=C/[C@H](C)[C@H](OC(C)=O)[C@@]2(O)C[C@H](C)[C@H](OC(=O)c3ccccc3)[C@@H]2/C=C/1C`: the max response in the assay with CRL-7250 is -20.7%; with HEK293 it was -1.35%; with HaCat, 4.68%; in the assay with KB-3-1, 5.28%; in the assay with NIH3T3, -4.04%.

Regarding `CCOc1cc2ncc(C#N)c(Nc3ccc(F)c(Cl)c3)c2cc1NC(=O)/C=C/CN(C)C`, the Potency in the assay with CRL-7250 is 651 nM (active); in the assay on HEK293 it was 1640 nM (active); in the assay with HaCat it was 25.9 nM (active); in the assay with KB-3-1, 5800 nM (active); in the assay with NIH3T3, 3660 nM (active).
